Laboratory results taken from PubChem BioAssay (EPA / NIEHS).
Where “and” joins values, the source holds several entries; their conditions need not be identical. Equal entries are not always repeated. Results filed as inconclusive are left out. A structure can be active in one record and inactive in another. Calls of active or inactive are those of the source. How the source made its calls: active means hit-call score of the fitted dose curve at least 0.9, where 1 is the maximum; inconclusive means response in the unintended direction; inactive means score below 0.9.

Assays:
[1] = molecular target: Estrogen receptor (Homo sapiens) + Estrogen receptor beta (Homo sapiens) (UniProt P03372+Q92731); test: OT_ER_ERaERb_1440: Odyssey Thera (OT) 24-hour HEK293T Protein-Complementation Assay for Estrogen Receptor-alpha/-beta Homodimer (AID 2283356);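 further: heteromer of ER alpha and ER beta binding domains; hits raise reporter fluorescence and both agonists and antagonists give an increase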
Outline: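 HEK293T cells stably expressing a PCA pair of ERα LBD (aa 310-547) and ERβ LBD (aa 263-489) were dosed for 24 h. Fluorescence intensity increase versus DMSO vehicle was fitted as gain-of-signal.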

[2] = molecular target: Estrogen receptor beta (Homo sapiens) (UniProt Q92731); test: OT_ER_ERbERb_0480: Odyssey Thera (OT) 8-hour HEK293T Protein-Complementation Assay for Estrogen Receptor-beta/-beta Homodimer (AID 2283357);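 further: active means signal gain over DMSO baseline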
Outline: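 Homodimerization of ER-beta LBD measured by protein-fragment complementation in HEK293T; 8 h dosing; fixed, Draq5 counterstain; fluorescence intensity gain over DMSO baseline, positive fitting direction; laser scanning cytometry.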

[3] = molecular target: Glucocorticoid receptor (Homo sapiens) (UniProt P04150); test: NVS_NR_hGR: NovaScreen (NVS) Nuclear Receptor Binding Assay for human Glucocorticoid Receptor (GR) (AID 2283363);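 on AC50: activity is loss of specific radioligand binding signal relative to DMSO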
Outline: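 Filter scintillation readout of tritiated/iodinated radioligand displaced by test chemical; cell-free extracted protein; 16 h. DMSO = negative control/baseline. Duplicate single-point 25 uM screen, then concentration-response on actives.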

[4] = molecular target: Nuclear receptor subfamily 1 group I member 2 (Homo sapiens) (UniProt O75469); test: NVS_NR_hPXR: NovaScreen (NVS) Nuclear Receptor Binding Assay for human Pregnane X Receptor (PXR) (AID 2283365);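 further: a drop in FRET signal versus DMSO baseline means the compound binds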
Outline: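 Cell-free binding assay with extracted human PXR protein, read by TR-FRET 2 h after dosing; loss of signal relative to DMSO baseline indicates binding. Primary screen at 25 uM in duplicate, actives retested in concentration series.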

[5] = molecular target: rat Androgen Receptor (AR), Ar (gene 24208) (UniProt P15207); test: NVS_NR_rAR: NovaScreen (NVS) Nuclear Receptor Binding Assay for rat Androgen Receptor (AR) (AID 2283366)
Outline: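 Actives from a duplicate single-concentration (25 uM) primary run went on to concentration series. Displacement of radioligand was counted by filtration and scintillation, 18 h post-dose, using prostate extracts from testosterone-pretreated rats, with DMSO as baseline.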

[6] = molecular target: Retinoic acid receptor alpha (Homo sapiens) (UniProt P10276); test: NVS_NR_hRARa_Agonist: NovaScreen (NVS) Nuclear Receptor Binding Assay for human Retinoic Acid Alpha Receptor Agonism (RAR) (AID 2283361)
Outline: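 TR-FRET signal, 2 h post-dosing; cell-free extracted protein; DMSO = baseline, positive fitting direction; 25 uM single-point duplicate, then concentration series for actives.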

[7] = molecular target: Retinoic acid receptor alpha (Homo sapiens) (UniProt P10276); test: NVS_NR_hRAR_Antagonist: NovaScreen (NVS) Nuclear Receptor Binding Assay for human Retinoic Acid Alpha Receptor Antagonism (RAR) (AID 2283358)
Outline: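 Read-out: time-resolved FRET binding signal, 2 h post-dose, cell-free extracted protein. Antagonism scored as signal loss versus DMSO negative control. Primary single-concentration screen at 25 uM in duplicate; concentration series for actives.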

[8] = molecular target: human Peroxisome Proliferator-activated Receptor alpha (PPARa), PPARA (gene 5465) (UniProt Q07869); test: NVS_NR_hPPARa: NovaScreen (NVS) Nuclear Receptor Binding Assay for human Peroxisome Proliferator-activated Receptor alpha (PPARa) (AID 2283359);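 further: activity means loss of TR-FRET signal versus DMSO baseline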
Outline: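 TR-FRET signal measured at 1 h post-dosing; loss-of-signal versus DMSO negative control taken as activity. Extracted gene-protein, cell-free format. Initial single-point duplicates at 25 uM, then concentration-response retests.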

[9] = molecular target: PGR (gene 5241) (UniProt P06401); test: NVS_NR_hPR: NovaScreen (NVS) Nuclear Receptor Binding Assay for human Progestron Receptor (PR) (AID 2283360);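 further: active means loss of bound radioligand signal versus DMSO baseline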
Outline: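 T47D-derived receptor preparation, cell-free, with tritiated or iodinated radioligand displacement measured by scintillation 18 h post-dosing. Single 25 uM duplicate screen, then concentration series; signal loss relative to DMSO.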

[10] = molecular target: human Thyroid Receptor Alpha (TRa), THRA (gene 7067) (UniProt P10827); test: NVS_NR_hTRa_Antagonist: NovaScreen (NVS) Nuclear Receptor Binding Assay for human Thyroid Receptor Alpha Antagonism (TRa) (AID 2283362);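 further: activity is loss of signal relative to DMSO baseline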
Outline: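 Cell-free binding assay on extracted receptor protein, read 1 h after chemical dosing by AlphaLISA chemiluminescence; loss of signal relative to DMSO baseline marks antagonism. Primary screen ran in duplicate at 25 uM, with concentration series for actives.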

Chain of Glucocorticoid receptor (Homo sapiens) (P04150 whole entry, looked up): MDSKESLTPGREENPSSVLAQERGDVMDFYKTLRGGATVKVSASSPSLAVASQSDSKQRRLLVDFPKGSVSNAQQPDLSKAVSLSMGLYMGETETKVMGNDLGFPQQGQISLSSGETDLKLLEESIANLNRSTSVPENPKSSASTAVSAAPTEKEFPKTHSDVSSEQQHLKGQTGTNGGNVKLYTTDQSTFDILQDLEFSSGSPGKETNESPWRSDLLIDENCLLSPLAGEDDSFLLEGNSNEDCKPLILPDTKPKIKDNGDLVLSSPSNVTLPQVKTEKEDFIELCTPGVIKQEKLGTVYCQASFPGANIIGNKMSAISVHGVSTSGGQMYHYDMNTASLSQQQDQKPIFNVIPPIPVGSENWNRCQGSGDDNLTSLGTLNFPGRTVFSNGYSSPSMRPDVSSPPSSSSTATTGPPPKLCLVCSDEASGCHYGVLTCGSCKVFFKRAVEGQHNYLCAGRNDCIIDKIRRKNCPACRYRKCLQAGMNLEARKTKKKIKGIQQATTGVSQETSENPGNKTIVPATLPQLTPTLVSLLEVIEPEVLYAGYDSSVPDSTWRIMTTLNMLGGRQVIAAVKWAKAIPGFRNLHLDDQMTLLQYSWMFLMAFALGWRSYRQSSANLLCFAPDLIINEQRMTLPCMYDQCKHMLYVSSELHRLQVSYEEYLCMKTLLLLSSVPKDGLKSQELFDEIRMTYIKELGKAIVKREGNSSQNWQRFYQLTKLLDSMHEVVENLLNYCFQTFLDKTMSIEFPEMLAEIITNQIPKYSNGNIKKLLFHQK
Chain of PGR (gene 5241) (P06401 whole entry, looked up): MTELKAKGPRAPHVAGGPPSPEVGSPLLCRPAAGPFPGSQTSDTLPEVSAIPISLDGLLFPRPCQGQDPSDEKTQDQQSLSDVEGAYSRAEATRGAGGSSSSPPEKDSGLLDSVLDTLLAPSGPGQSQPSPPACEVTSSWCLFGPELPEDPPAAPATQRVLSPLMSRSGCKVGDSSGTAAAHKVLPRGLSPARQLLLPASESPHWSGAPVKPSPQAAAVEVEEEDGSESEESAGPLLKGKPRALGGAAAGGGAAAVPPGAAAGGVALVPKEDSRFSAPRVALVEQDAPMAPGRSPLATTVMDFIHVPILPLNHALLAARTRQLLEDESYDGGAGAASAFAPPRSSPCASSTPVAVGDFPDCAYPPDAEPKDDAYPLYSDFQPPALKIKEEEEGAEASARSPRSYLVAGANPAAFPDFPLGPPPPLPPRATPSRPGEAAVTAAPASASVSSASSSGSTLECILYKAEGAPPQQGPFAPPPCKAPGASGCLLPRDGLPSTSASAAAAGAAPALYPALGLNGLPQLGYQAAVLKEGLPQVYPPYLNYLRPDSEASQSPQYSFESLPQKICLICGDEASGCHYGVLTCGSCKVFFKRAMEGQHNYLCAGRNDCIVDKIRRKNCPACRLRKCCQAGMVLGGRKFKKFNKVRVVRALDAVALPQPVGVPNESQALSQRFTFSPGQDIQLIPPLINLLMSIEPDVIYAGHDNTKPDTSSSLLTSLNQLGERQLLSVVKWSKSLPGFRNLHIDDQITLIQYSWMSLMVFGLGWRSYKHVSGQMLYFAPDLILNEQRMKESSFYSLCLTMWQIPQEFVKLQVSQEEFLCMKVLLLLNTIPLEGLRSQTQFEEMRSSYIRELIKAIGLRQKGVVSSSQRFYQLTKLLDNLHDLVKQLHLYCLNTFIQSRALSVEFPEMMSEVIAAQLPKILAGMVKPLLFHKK
Chain of Nuclear receptor subfamily 1 group I member 2 (Homo sapiens) (O75469 whole entry, looked up): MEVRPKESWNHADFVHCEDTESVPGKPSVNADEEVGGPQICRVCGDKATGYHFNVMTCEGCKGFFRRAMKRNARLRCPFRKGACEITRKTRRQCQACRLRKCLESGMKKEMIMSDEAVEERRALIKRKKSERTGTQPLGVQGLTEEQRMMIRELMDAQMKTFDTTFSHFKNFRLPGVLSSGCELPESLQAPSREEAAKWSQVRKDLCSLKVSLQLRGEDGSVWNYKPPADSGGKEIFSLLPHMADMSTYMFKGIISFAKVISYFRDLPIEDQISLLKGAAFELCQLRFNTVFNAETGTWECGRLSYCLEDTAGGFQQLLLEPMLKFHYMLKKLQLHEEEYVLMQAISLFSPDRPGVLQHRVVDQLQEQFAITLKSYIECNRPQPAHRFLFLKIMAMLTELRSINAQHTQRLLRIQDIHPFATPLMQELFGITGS
Chain of rat Androgen Receptor (AR), Ar (gene 24208) (P15207 whole entry, looked up): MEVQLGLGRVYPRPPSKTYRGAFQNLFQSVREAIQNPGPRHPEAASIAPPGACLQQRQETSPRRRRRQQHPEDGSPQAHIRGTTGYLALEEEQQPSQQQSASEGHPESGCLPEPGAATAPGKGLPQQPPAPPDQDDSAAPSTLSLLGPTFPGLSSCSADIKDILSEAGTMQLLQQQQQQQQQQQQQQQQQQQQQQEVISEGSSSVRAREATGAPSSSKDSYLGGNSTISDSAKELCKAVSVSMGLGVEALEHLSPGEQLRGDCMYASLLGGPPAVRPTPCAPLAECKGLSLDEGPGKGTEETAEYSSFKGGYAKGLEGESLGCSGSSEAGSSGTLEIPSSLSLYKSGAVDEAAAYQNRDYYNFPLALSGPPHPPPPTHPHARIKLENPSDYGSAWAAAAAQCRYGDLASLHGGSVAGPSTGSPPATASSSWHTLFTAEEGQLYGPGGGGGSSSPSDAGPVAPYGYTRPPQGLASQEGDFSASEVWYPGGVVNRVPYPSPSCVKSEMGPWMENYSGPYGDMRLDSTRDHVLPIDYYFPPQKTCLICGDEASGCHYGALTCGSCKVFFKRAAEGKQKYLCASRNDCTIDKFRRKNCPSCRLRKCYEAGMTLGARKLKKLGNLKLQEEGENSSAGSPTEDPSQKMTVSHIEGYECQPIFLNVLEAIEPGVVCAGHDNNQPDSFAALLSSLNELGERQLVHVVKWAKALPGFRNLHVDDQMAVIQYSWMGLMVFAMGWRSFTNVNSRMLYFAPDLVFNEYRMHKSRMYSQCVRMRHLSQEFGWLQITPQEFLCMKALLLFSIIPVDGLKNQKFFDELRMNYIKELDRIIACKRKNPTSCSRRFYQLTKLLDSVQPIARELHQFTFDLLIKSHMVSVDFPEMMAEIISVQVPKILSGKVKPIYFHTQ
Chain of Retinoic acid receptor alpha (Homo sapiens) (P10276 whole entry, looked up): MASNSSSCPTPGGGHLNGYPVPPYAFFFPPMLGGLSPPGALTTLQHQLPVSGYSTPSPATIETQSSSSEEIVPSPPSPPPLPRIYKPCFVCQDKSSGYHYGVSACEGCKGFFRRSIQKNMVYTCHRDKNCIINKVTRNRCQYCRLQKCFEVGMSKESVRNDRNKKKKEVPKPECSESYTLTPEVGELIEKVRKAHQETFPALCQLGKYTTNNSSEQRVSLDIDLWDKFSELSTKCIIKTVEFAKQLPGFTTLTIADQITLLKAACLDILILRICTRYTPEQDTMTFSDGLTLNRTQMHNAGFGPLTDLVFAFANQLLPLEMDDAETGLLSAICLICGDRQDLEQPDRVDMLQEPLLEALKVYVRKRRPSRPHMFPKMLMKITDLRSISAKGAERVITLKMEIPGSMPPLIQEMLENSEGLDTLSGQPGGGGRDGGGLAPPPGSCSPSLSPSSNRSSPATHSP
Chain of human Thyroid Receptor Alpha (TRa), THRA (gene 7067) (P10827 whole entry, looked up): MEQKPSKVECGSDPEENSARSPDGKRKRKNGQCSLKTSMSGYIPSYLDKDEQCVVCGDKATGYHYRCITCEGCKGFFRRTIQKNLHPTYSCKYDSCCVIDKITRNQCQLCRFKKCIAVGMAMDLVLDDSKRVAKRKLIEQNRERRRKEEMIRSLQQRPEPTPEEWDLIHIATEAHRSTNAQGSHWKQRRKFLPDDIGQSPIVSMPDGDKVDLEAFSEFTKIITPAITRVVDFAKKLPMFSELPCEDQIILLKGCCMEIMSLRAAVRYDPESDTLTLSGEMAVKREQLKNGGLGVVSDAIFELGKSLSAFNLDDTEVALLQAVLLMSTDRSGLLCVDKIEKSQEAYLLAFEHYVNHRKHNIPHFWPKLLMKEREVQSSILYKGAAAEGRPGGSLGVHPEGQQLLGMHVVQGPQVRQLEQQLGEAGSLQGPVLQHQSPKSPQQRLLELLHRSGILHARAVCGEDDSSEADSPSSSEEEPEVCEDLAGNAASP
Chain of human Peroxisome Proliferator-activated Receptor alpha (PPARa), PPARA (gene 5465) (Q07869 whole entry, looked up): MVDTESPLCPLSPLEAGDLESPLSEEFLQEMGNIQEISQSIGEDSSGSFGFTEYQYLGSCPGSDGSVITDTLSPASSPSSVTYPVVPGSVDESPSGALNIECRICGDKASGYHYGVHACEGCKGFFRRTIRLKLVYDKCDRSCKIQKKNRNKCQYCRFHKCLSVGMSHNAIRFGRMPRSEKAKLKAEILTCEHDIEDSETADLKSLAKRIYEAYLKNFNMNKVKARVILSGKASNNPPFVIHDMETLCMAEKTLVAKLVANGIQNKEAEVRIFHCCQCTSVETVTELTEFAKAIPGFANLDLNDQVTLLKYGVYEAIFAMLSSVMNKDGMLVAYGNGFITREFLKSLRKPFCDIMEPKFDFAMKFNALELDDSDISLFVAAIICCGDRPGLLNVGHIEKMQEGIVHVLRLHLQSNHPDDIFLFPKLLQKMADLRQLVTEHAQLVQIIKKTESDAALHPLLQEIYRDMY
Chain of Estrogen receptor beta (Homo sapiens) (Q92731 whole entry, looked up, the tested form may be a part): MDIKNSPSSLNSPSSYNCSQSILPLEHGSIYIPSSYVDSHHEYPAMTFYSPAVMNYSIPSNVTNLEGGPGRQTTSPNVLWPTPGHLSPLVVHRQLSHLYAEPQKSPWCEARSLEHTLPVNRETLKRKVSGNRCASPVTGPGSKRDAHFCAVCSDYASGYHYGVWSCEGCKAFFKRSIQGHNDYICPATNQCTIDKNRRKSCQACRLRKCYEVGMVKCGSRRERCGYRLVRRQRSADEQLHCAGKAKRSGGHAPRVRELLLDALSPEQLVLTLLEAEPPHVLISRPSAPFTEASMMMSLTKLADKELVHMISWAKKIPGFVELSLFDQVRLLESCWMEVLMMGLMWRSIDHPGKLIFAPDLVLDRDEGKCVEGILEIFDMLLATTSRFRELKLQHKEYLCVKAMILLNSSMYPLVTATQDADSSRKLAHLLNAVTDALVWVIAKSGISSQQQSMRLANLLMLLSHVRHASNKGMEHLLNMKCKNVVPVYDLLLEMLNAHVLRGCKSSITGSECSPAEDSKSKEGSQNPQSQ

`O=C(O)c1ccccc1C(c1ccc(O)cc1)c1ccc(O)cc1` was tested, and the outcome [1] was “inactive”, the outcome [2] was “inactive” and the AC50 [3] was 10.2 µM (active). For the same compound, the outcome [4] was “inactive” and the outcome [5] was “inactive”.
`CCCCC(CC)COC(=O)CCCCC(=O)OCC(CC)CCCC` (centres undefined) was tested, and the outcome [1] was “inactive”, the outcome [2] was “inactive” and the outcome [6] was “inactive”.
With `CC1=C(/C=C/C(C)=C/C=C/C(C)=C/C(=O)O)C(C)(C)CCC1` the outcome [7] was “inactive” and the outcome [8] was “inactive”.
In the case of `CCCCCCCCCCCCCC[N+](C)(C)C`, the AC50 [7] is reported as 28.3 µM (active), the AC50 [9] is reported as 39.3 µM (active) and the AC50 [3] is reported as 6.85 µM (active) and 29.1 µM (active).
With `c1ccc2cc3c(ccc4ccccc43)cc2c1` the outcome [10] was “inactive” and the outcome [4] was “inactive”.
`COCC(C)OCC(C)O` (centres undefined) was tested, and the outcome [1] was “inactive” and the outcome [4] was “inactive”.
In the case of `CC(O)CO` (centres undefined), the outcome [3] is reported as “inactive”.
In the case of `ClC1=C(Cl)C(Cl)(Cl)C(Cl)=C1Cl`, the outcome [2] is reported as “inactive” and the AC50 [4] is reported as 40.8 µM (active).
In the case of `CC[C@H](C)[C@@H](C(=O)O)n1sc2ccccc2c1=O`, the outcome [1] is reported as “inactive”, the outcome [2] is reported as “inactive” and the outcome [9] is reported as “inactive”. The outcome [3] was “inactive” and the outcome [4] was “inactive”.
For `Cc1oc(-c2ccccc2)nc1CCOc1ccc(C[C@H](Nc2ccccc2C(=O)c2ccccc2)C(=O)O)cc1`, the outcome [1] was “inactive”, the outcome [2] was “inactive” and the AC50 [5] was 16.3 µM (active).
For `NC(=O)N(O)[C@@H]1C=C[C@H](Oc2cccc(Oc3ccc(F)cc3)c2)C1`, the AC50 [1] was 34.8 µM (active), the AC50 [2] was 50 µM (active) and the outcome [9] was “inactive”.
In the case of `CC#C[C@]1(O)CC[C@H]2[C@@H]3CCC4=CC(=O)CCC4=C3[C@@H](c3ccc(N(C)C)cc3)C[C@@]21C`, the AC50 [8] is reported as 41.9 µM (active), the outcome [8] is reported as “inactive” and the AC50 [10] is reported as 29.9 µM (active). The outcome [10] was “inactive”, the outcome [3] was “inactive” and the outcome [4] was “inactive”.
For `CC(C)CCCCCCOC(=O)CCCCC(=O)OCCCCCCC(C)C`, the outcome [7] was “inactive”, the outcome [6] was “inactive” and the outcome [3] was “inactive”.
In the case of `CCC(=C(c1ccc(O)cc1)c1ccc(OCCN(C)C)cc1)c1ccccc1`, the outcome [8] is reported as “inactive”, the AC50 [9] is reported as 0.852 µM (active) and the outcome [10] is reported as “inactive”. For the same compound, the AC50 [4] was 1.85 µM (active), the outcome [4] was “inactive” and the AC50 [5] was 3.78 µM (active) [middle of 4 runs].
In the case of `O=C1OC2(c3ccccc31)c1cc(Br)c(O)c(Br)c1Oc1c2cc(Br)c(O)c1Br`, the AC50 [1] is reported as 53.7 µM (active) and the AC50 [3] is reported as 20.9 µM (active).
For `Nc1cccc2c(N)cccc12`, the outcome [1] was “inactive”, the outcome [2] was “inactive” and the outcome [9] was “inactive”. For the same compound, the AC50 [6] was 20.5 µM (active) and the AC50 [3] was 13.4 µM (active).
With `Oc1cc2ccccc2c2ccccc12` the outcome [1] was “inactive”, the outcome [2] was “inactive” and the AC50 [9] was 11 µM (active). The AC50 [3] was 1.54 µM (active) and the AC50 [5] was 4.75 µM (active).
For `CC[C@H](c1ccc(O)cc1)[C@@H](CC)c1ccc(O)cc1`, the AC50 [1] was 100 nM (active) [middle of 5 runs], the outcome [8] was “inactive” and the AC50 [9] was 0.431 µM (active). The outcome [4] was “inactive” and the outcome [5] was “inactive”.
`CN1CCN(c2ccccc2/C=C2\SCCN(c3ccc(Cl)c(Cl)c3)C2=O)CC1` was tested, and the outcome [2] was “inactive”.
